Assay results published in PubChem BioAssay (EPA / NIEHS).
Several values for one entry are separate records, joined by “and”; a condition that tells them apart may be missing. Equal entries are not always repeated. Inconclusive results are not listed. Activity calls are given as the source filed them. Rule for the calls, unless noted: active = hit-call score of the fitted dose curve at least 0.9, where 1 is the maximum; inactive = score below 0.9.

Tests used:
[1] = BSK_LPS_PGE2: BioMAP Diversity Plus: LPS Assay for Prostaglandin E2 (PGE2) Biomarker Activity (AID 2283082); details: primary human HUVEC with PBMC; actives raise or lower the signal;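 for AC50: secreted prostaglandin E2 measured by ELISA in LPS-stimulated co-culture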
Summary of the method: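 HUVEC plus human PBMC co-culture stimulated with LPS; secreted PGE2 quantified by ELISA 24 h after chemical dosing. Activity fitted bidirectionally against DMSO baseline; parallel SRB staining (0.1% SRB after 10% TCA fixation, 560 nm) flags overt cytotoxicity.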

[2] = read-out: Macrophage colony-stimulating factor (MCSF), CSF1 (gene 1435); assay: BSK_LPS_MCSF: BioMAP Diversity Plus: LPS Assay for Macrophage colony-stimulating factor (MCSF) Biomarker Activity (AID 2283083); details: primary human HUVEC with PBMC; actives raise or lower the signal
Summary of the method: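 Human umbilical vein endothelial cells co-cultured with peripheral blood mononuclear cells were exposed to compound for 24 h. M-CSF levels were measured by ELISA, and bidirectional curve fitting used DMSO as the negative control and baseline.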

[3] = read-out: Tissue Factor, F3 (gene 2152); assay: BSK_LPS_TissueFactor: BioMAP Diversity Plus: LPS Assay for Tissue Factor Biomarker Activity (AID 2283084); details: primary human HUVEC with PBMC; actives raise or lower the signal
Summary of the method: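 Human umbilical vein endothelial cells co-cultured with peripheral blood mononuclear cells were dosed and stimulated with LPS. Cell-surface CD142 was quantified by ELISA at 24 h. Activity was fitted bidirectionally against DMSO baseline.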

[4] = read-out: Tumor necrosis factor (Homo sapiens) (UniProt P01375); assay: BSK_LPS_TNFa: BioMAP Diversity Plus: LPS Assay for Tumour Necrosis Factor alpha (TNFa) Biomarker Activity (AID 2283085); details: primary human HUVEC with PBMC; actives raise or lower the signal
Summary of the method: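 Human umbilical vein endothelial cells co-cultured with PBMC and stimulated with LPS. TNFa was measured by ELISA 24 h after chemical dosing, fitted bidirectionally relative to DMSO.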

[5] = read-out: Vascular cell adhesion molecule 1 (VCAM1), VCAM1 (gene 7412); assay: BSK_LPS_VCAM1: BioMAP Diversity Plus: LPS Assay for Vascular cell adhesion molecule 1 (VCAM1) Biomarker Activity (AID 2283086); details: primary human HUVEC with PBMC; actives raise or lower the signal
Summary of the method: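 Human umbilical vein endothelial cells co-cultured with PBMC and stimulated with LPS; VCAM-1 measured by ELISA 24 h after dosing. Bidirectional curve fitting against DMSO baseline; cytotoxicity tracked in parallel by SRB total-protein staining.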

CD38, CD38 (gene 952) = assay: BSK_SAg_CD38: BioMAP Diversity Plus: SAg Assay for CD38 Biomarker Activity (AID 2283087); details: primary human HUVEC with PBMC; actives raise or lower the signal
Summary of the method: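 Human HUVEC plus PBMC co-culture stimulated with superantigen; CD38 measured by ELISA 24 h after chemical dosing. Fluorescence read-out, bidirectional fit against DMSO; cytotoxicity tracked in parallel by SRB and Alamar Blue.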

CD40, CD40 (gene 958) = assay: BSK_SAg_CD40: BioMAP Diversity Plus: SAg Assay for CD40 Biomarker Activity (AID 2283088); details: primary human HUVEC with PBMC; actives raise or lower the signal
Summary of the method: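 Human umbilical vein endothelial cells co-cultured with PBMC; CD40 levels measured by ELISA with fluorescence read-out 24 h after chemical dosing. Gain or loss of signal fitted bidirectionally against DMSO baseline.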

CD69, CD69 (gene 969) = assay: BSK_SAg_CD69: BioMAP Diversity Plus: SAg Assay for CD69 Biomarker Activity (AID 2283089); details: primary human HUVEC with PBMC; actives raise or lower the signal
Summary of the method: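 Values derive from bidirectional fitting relative to DMSO vehicle. Cells: umbilical vein endothelium plus peripheral blood mononuclear cells, treated 24 h before fluorescent ELISA for CD69.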

[6] = read-out: Monocyte Chemoattractant Protein-1 (MCP1), CCL2 (gene 6347); assay: BSK_SAg_MCP1: BioMAP Diversity Plus: SAg Assay for Monocyte Chemoattractant Protein-1 (MCP1) Biomarker Activity (AID 2283090); details: primary human HUVEC with PBMC; actives raise or lower the signal
Summary of the method: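 MCP-1 levels in the endothelial–PBMC SAg co-culture were quantified by ELISA at 24 h post-dosing; both increases and decreases versus DMSO scored. Cytotoxicity monitored by SRB total protein in parallel cultures.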

[7] = read-out: E-selectin (Homo sapiens) (UniProt P16581); assay: BSK_SAg_Eselectin: BioMAP Diversity Plus: SAg Assay for Eselectin Biomarker Activity (AID 2283091); details: primary human HUVEC with PBMC; actives raise or lower the signal
Summary of the method: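 HUVEC co-cultured with PBMC, compound dosed then read at 24 h; E-selectin measured by ELISA. Activity fitted bidirectionally against DMSO as negative control and baseline.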

[8] = read-out: Monokine induced gamma interferon (MIG), CXCL9 (gene 4283); assay: BSK_SAg_MIG: BioMAP Diversity Plus: SAg Assay for Monokine induced gamma interferon (MIG) Biomarker Activity (AID 2283092); details: primary human HUVEC with PBMC; actives raise or lower the signal
Summary of the method: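 Values reflect bidirectional fitting of ELISA-measured MIG against DMSO vehicle, taken 24 h after dosing of a co-culture of human umbilical vein endothelial cells and peripheral blood mononuclear cells.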

[9] = BSK_SAg_PBMCCytotoxicity: PBMC Cytotoxicity Assessment in the BioMAP Diversity Plus: SAg Assay (AID 2283093); details: primary human HUVEC with PBMC;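 note: PBMC viability measured as Alamar Blue reduction fluorescence at 546/580 nm; fitted both ways against DMSO so a hit may be loss or gain of signal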;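 for AC50: PBMC superantigen activated with SEB plus TSST-1 one hour after compound addition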
Summary of the method: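 HUVEC/PBMC co-culture; PBMC exposed to chemical 1 h before SEB and TSST-1 activation (20 ng/mL each), incubated 90 h, then Alamar Blue 6 h, fluorescence 546/580 nm. Bidirectional fit versus DMSO baseline.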

[10] = read-out: Interleukin-8 (IL8), CXCL8 (gene 3576); assay: BSK_SAg_IL8: BioMAP Diversity Plus: SAg Assay for Interleukin-8 (IL8) Biomarker Activity (AID 2283094); details: primary human HUVEC with PBMC; actives raise or lower the signal
Summary of the method: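 Human umbilical vein endothelial cells co-cultured with PBMC, stimulated with superantigen; IL-8 measured by ELISA 24 h after chemical dosing. Bidirectional fitting versus DMSO; SRB staining in parallel cultures tracks cytotoxicity.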

[11] = BSK_SAg_SRB: Viability Assessment in the BioMAP Diversity Plus: SAg Assay (AID 2283096); details: primary human HUVEC with PBMC;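 note: cells read one day after compound addition; hits may be either gain or loss of signal compared with DMSO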
Summary of the method: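 Human umbilical vein endothelial cells co-cultured with PBMC, read 24 h after compound dosing. Total protein measured by sulforhodamine B staining (0.1% SRB after 10% TCA fixation, absorbance 560 nm); bidirectional fit versus DMSO baseline.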

[12] = molecular target: human CYP19A1, CYP19A1 (gene 1588) (UniProt P11511); assay: NVS_ADME_hCYP19A1: NovaScreen (NVS) CYP450-related Enzyme Activity (ADME) Assay for human CYP19A1 (AID 2283098; active = hit-call score of the fitted dose curve at least 0.9, where 1 is the maximum;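 for AC50: potency for inhibitors seen as loss of fluorescent enzyme signal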)
Summary of the method: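 Recombinant enzyme in a cell-free format, read 0.5 h after dosing by fluorescence from a fluorogenic substrate. Loss of signal was fitted against acetonitrile as baseline. Primary screen in duplicate at 10 uM, actives then tested in concentration series.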

[13] = molecular target: human CYP2B6, CYP2B6 (gene 1555) (UniProt P20813); assay: NVS_ADME_hCYP2B6: NovaScreen (NVS) CYP450-related Enzyme Activity (ADME) Assay for human CYP2B6 (AID 2283101; active = hit-call score of the fitted dose curve at least 0.9, where 1 is the maximum)
Summary of the method: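 Compounds were first screened in duplicate at 10 uM against recombinant enzyme, with the fluorescent product measured after 1 hour. Active compounds were retested over a concentration series. Loss of fluorescence versus acetonitrile control was scored as reduced enzyme activity.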

[14] = molecular target: human CYP1A2, CYP1A2 (gene 1544) (UniProt P05177); assay: NVS_ADME_hCYP1A2: NovaScreen (NVS) CYP450-related Enzyme Activity (ADME) Assay for human CYP1A2 (AID 2283102; active = hit-call score of the fitted dose curve at least 0.9, where 1 is the maximum;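 for AC50: potency for inhibition since loss of fluorescence marks reduced CYP1A2 activity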)
Summary of the method: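 Cell-free recombinant human CYP1A2 expressed in insect cells, with fluorogenic substrate; fluorescence intensity read 0.5 h after dosing. Loss of signal relative to acetonitrile baseline scored. Primary screen in duplicate at 10 uM; actives retested in concentration series.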

[15] = BSK_SAg_Proliferation: Cell Proliferation Assessment in the BioMAP Diversity Plus: SAg Assay (AID 2283095); details: primary human HUVEC with PBMC
Summary of the method: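 Human umbilical vein endothelial cells co-cultured with PBMC; sulforhodamine B total-protein staining (0.1% SRB after 10% TCA fixation, absorbance 560 nm) at 96 h in sub-confluent culture. Fitted bidirectionally against DMSO.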

[16] = molecular target: human CYP2A6, CYP2A6 (gene 1548) (UniProt P11509); assay: NVS_ADME_hCYP2A6: NovaScreen (NVS) CYP450-related Enzyme Activity (ADME) Assay for human CYP2A6 (AID 2283099; active = hit-call score of the fitted dose curve at least 0.9, where 1 is the maximum)
Summary of the method: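 Cell-free fluorescence readout of recombinant human CYP2A6 expressed in insect cells, read 0.5 h after dosing; loss of signal versus acetonitrile negative control. Primary screen in duplicate at 10 uM; actives re-run in concentration-response up to 20 uM.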

Measured: AC50

Sequence of human CYP1A2, CYP1A2 (gene 1544) (P05177 whole entry, looked up): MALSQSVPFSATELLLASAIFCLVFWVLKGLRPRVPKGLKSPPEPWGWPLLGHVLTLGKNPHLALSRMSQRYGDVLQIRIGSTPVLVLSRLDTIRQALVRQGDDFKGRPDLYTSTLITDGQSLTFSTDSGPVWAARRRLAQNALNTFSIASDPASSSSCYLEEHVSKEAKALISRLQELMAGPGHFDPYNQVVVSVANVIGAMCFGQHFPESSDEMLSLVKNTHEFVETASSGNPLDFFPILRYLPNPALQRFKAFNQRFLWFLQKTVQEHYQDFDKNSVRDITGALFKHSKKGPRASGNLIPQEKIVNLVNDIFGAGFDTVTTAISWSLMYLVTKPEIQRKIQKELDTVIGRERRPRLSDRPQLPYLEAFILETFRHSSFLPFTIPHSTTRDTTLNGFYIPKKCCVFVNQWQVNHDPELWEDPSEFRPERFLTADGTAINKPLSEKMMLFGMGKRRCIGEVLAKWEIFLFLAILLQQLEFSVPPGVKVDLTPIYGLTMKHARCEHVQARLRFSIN
Sequence of E-selectin (Homo sapiens) (P16581 whole entry, looked up): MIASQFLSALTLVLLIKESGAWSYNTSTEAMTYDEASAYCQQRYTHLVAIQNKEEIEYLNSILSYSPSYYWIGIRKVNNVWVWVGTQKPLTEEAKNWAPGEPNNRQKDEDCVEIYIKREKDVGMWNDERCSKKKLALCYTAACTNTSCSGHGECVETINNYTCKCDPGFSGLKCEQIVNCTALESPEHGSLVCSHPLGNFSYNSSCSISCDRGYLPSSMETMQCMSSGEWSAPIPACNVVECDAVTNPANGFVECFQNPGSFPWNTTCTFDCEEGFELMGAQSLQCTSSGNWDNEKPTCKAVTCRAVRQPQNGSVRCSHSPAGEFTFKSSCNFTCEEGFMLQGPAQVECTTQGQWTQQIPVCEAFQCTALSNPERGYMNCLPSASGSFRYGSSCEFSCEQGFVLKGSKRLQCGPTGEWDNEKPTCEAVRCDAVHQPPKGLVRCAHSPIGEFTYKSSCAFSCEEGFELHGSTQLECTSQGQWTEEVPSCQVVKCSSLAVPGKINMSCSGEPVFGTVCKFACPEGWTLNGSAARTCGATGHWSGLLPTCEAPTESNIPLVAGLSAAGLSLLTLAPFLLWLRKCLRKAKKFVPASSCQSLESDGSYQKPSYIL
Sequence of human CYP19A1, CYP19A1 (gene 1588) (P11511 whole entry, looked up): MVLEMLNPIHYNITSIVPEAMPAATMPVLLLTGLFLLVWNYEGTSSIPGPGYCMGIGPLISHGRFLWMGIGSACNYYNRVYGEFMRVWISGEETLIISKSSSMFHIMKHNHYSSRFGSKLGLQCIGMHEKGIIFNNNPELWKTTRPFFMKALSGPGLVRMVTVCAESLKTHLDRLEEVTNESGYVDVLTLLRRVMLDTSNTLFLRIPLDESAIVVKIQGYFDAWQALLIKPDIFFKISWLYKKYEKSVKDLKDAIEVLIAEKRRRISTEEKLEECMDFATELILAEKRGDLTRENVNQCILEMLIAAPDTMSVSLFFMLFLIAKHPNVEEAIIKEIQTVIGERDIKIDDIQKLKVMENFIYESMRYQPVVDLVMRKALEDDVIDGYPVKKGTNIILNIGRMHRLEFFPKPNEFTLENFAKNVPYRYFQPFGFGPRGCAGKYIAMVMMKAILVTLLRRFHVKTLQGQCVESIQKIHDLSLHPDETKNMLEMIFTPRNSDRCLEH
Sequence of Tumor necrosis factor (Homo sapiens) (P01375 whole entry, looked up): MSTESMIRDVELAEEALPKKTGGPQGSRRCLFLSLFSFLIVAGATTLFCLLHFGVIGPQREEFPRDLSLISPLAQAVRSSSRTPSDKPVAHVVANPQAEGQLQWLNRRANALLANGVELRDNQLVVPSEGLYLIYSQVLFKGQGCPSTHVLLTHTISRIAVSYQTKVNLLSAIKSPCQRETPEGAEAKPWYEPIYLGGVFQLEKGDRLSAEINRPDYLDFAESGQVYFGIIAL
Sequence of human CYP2A6, CYP2A6 (gene 1548) (P11509 whole entry, looked up): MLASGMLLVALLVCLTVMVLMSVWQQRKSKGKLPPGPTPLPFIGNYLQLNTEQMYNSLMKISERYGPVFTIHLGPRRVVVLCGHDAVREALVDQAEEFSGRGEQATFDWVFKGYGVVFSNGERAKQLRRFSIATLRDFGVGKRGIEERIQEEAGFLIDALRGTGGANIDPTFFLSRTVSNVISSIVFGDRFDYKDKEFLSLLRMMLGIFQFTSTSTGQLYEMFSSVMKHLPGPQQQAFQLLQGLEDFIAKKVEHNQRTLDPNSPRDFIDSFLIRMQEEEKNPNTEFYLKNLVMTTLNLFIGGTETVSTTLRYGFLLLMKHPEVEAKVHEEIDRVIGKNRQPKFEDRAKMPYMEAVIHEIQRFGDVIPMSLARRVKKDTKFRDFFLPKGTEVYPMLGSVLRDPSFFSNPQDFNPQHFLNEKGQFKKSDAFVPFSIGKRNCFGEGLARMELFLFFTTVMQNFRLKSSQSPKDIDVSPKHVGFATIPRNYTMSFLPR
Sequence of human CYP2B6, CYP2B6 (gene 1555) (P20813 whole entry, looked up): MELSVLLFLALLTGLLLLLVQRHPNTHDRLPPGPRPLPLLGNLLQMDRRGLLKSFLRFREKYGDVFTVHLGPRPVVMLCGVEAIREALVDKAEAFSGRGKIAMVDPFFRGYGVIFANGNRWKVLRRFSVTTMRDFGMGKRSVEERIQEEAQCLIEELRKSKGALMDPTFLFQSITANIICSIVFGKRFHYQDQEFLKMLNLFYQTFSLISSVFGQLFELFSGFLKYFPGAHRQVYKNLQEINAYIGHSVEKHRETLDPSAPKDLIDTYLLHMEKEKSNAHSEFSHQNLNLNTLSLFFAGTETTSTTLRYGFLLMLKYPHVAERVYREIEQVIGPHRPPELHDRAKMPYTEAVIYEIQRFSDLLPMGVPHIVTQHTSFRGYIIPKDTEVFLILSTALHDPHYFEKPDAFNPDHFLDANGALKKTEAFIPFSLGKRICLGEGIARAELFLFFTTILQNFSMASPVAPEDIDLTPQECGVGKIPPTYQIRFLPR

COC(=O)c1ccc(CNS(C)(=O)=O)cc1S(=O)(=O)NC(=O)Nc1nc(OC)cc(OC)n1
not listed: [12] | [13] | [14] | [15] | [16]
inactive: all other assays above

O=C(c1ccc(O)cc1O)c1ccc(O)cc1O
active: [12] 5.78 µM and 5.75 µM and 7.34 µM | [13] 6.26 µM | [14] 4.04 µM
not listed: [15] | [16]
inactive: all other assays above

CCCN(CCC)c1c([N+](=O)[O-])cc(C(F)(F)F)c(N)c1[N+](=O)[O-]
active: [2] 20 µM | [4] 30.2 µM | [5] 30.7 µM | CD40, CD40 (gene 958) 28.9 µM | [6] 31 µM | [7] 29.3 µM | [8] 31.7 µM | [9] 15 µM | [10] 20 µM | [11] 14.7 µM | [14] 6.02 µM
inactive: [1] | [3] | CD38, CD38 (gene 952) | CD69, CD69 (gene 969)

CCOC(=O)[C@H](C)Oc1ccc(Oc2nc3ccc(Cl)cc3o2)cc1
active: [1] 8.85 µM | CD38, CD38 (gene 952) 29.9 µM
not listed: [12] | [13] | [15] | [16]
inactive: all other assays above

CCC(C)OC(=O)N1CCCCC1CCO (stereo unspecified)
not listed: [12] | [13] | [14] | [15] | [16]
inactive: all other assays above

O=C(c1ccccc1)C1CCCCC1
not listed: [13] | [14] | [15] | [16]
inactive: all other assays above

S=C([S-])NCCNC(=S)[S-].[Mn+2]
inactive: [1] | [3] | CD40, CD40 (gene 958) | CD69, CD69 (gene 969) | [8] | [11] | [16]
active: [2] 13.2 µM | [4] 20 µM | [5] 14.7 µM | CD38, CD38 (gene 952) 14.6 µM | [6] 30.3 µM | [9] 25.5 µM | [10] 30 µM | [15] 8.4 µM | [12] 1.11 µM | [14] 5.5 µM

N[C@@H](Cc1cc(I)c(Oc2ccc(O)c(I)c2)c(I)c1)C(=O)O
active: [3] 3.17 µM
not listed: [12] | [13] | [14] | [15] | [16]
inactive: all other assays above

CN(C)C(=O)Nc1ccc(Cl)c(Cl)c1
active: [1] 7.82 µM | [14] 1.63 µM
not listed: [12] | [13] | [15] | [16]
inactive: all other assays above
